Assay outcomes from PubChem BioAssay.
Rows were chosen to be rich in hits. Some 19% of all compounds tested hit in one or more screens of this group.
IL1B secr inh – inflammasome signaling inhibition, IL-1 beta readout. activity change, % at 57.5 µM. actives 4.7% (n = 360,000). AID 743279. THP-1 LPS/ATP IL-1B secretion, AlphaLISA, 16 h; active compounds read low; in the data active means activity change below about -50%; inconclusive means mostly about -30% to -49%
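THP-1 cells pretreated 1 hr with compounds (up to 57.5 uM final), then stimulated with LPS (250 ng/mL final) plus ATP (1.25 mM final); secreted IL-1B measured by AlphaLISA after 16 hr, decreased signal indicating inhibition.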
TDP1 cell CPT – growth inhibition of DT40 Tdp1-/-;hTDP1 cells with camptothecin (screen for TDP1 inhibitors); chicken DT40 Tdp1-/-;hTDP1 cells + 20 nM CPT, ATP luminescence, 48 h; Potency, µM (titrated, usually from 46.2 µM), for the others: top-dose activity change, negative = growth inhibition, actives largely listed as inhibitors; actives 12% (n = 420,000); further: potency means the concentration at half of the fitted maximal effect; nearly all actives have a fitted effect of over 55% in size
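Cell growth measured by CellTiter-Glo luminescence after a minimum 48 h, 37 C compound exposure with 20 nM CPT in Tdp1-knockout DT40 cells stably expressing hTDP1, seeded 400/well; qHTS titration format.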
HT1080NT lethal – kills 2HG-producing HT-1080-NT fibrosarcoma cells; actives 1.6% (n = 360,000); HT-1080-NT fibrosarcoma viability, CellTiter-Glo ATP luminescence, 48 h; Potency, µM (titrated, usually from 46.1 µM), for the others: top-dose activity, negative = less viability, most hits filed as cytotoxic;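 further: NT is the 2HG producing partner of a matched IDH1 knockdown line; potency means the concentration at half of the fitted maximal effect; 0% = DMSO-treated cells and -100% = media-only wells without cells; nearly all actives have a fitted effect of over 55% in size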
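Viability by CellTiter-Glo luminescence after 48 h compound exposure at 37C of HT-1080-NT cells (750/well, RPMI, 5% FBS). % activity scaled between DMSO wells and medium-only wells, then curve-fitted and categorized by curve class.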
HT1080 IDH1KD tx – kills HT-1080 cells with IDH1 knockdown; AID 686971; actives 2% (n = 360,000); Potency, µM (doses to about 46.1 µM), without a hit: at the highest dose activity, negative = toxicity, hits mostly cytotoxic; HT-1080 IDH1 knockdown viability, ATP luminescence, 48 h;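 further: potency means the concentration at half of the fitted maximal effect; 0% = DMSO wells and -100% = cell-free medium wells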
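CellTiter-Glo luminescence after 48 h compound exposure at 37 degrees C of IDH1-knockdown HT-1080 cells in 5% FBS RPMI. %Activity scaled between DMSO wells and cell-free media wells, with curves fitted and assigned curve classes.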
TDP1 cell noCPT – qHTS for Inhibitors of human tyrosyl-DNA phosphodiesterase 1 (TDP1): qHTS in cells in absence of CPT; DT40 Tdp1-/- hTDP1 cells, no CPT, ATP luminescence, 48 h; Potency, µM (doses to about 46.2 µM), inactives show at the top dose activity change, negative = growth inhibition, hits mostly inhibitors; actives 15% (n = 420,000); AID 686978, 2013; further: potency means the concentration at half of the fitted maximal effect; nearly all actives have a fitted effect of over 55% in size
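Growth of hTDP1-complemented DT40 Tdp1-knockout cells is measured by ATP luminescence after at least 48 hr compound exposure at 37 °C, with DMSO substituting for the 20 nM CPT used in the parallel screen.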
* marks the source's active call; other numbers are inactive results; ? = inconclusive; . = no result shown; [ ] = another dose, or the depositor's remark. Unless noted, the call rests on the fitted dose curve; in most records, active means well fitted curve in the direction sought with a large enough effect; inconclusive means small, poorly fitted or top-dose-only effect, or another doubt; inactive means no such curve, though single readings can be large; an effect the other way counts as inactive or inconclusive. Unless noted, on the % scale 0 is the no-effect control and ±100 the full control effect.

SMILES | IL1B secr inh | TDP1 cell CPT | HT1080NT lethal | HT1080 IDH1KD tx | TDP1 cell noCPT
Cc1ccc(C(=O)OCn2ncc(Cl)c(Cl)c2=O)cc1 | -99* | 1.8µM* | 5.8µM* | 5.2µM* | 2.6µM*
O=C(Nc1cccc2ccccc12)c1ccc([N+](=O)[O-])s1 | 15 | 15µM* | ? | ? | 10µM*
Clc1ccc(-c2nnc3c4ccccc4nc(N4CCOCC4)n23)cc1Cl | 0 | 18µM* | -3% | -16% | 10µM*
COc1cc([N+](=O)[O-])ccc1NC(=O)CN1CCc2cc(OC)c(OC)cc2C1 | -8 | ? | -15% | -15% | ?
Cc1ccc(C)c(Nc2nc(-c3cccnc3)cs2)c1 | -81* | ? | -2% | -9% | ?
Clc1ccc2nc(-c3cccc(SC4CCCCC4)c3)c(NCc3ccccc3)n2c1 | -24 | 16µM* | 0% | 0% | ?
Cc1ccc(/C=N/c2sc3c(c2C#N)CCCCC3)o1 | -19 | -16% | -9% | 0% | -9%
CSc1ccccc1OCc1cc(C(=O)NC2CCOC2)no1 (centres undefined) | 0 | 0% | -2% | -1% | 8%
CCOc1ccccc1CNC(=O)C1CCN(C2=NS(=O)(=O)C(c3ccc(C)c(C)c3)=C2C)CC1 | . | 3% | . | . | -16%
Cc1ccccc1NC(=O)Nc1nc(CN(C)C)cs1 | -2 | 0% | -2% | 4% | 3%
CCOc1ccccc1NC(=O)CSc1ncnc2c1oc1ccccc12 | 0 | 29µM* | -2% | 1% | ?
Cc1ccc(NC(=O)Nc2nnc(SCC(=O)N(C(C)C)C(C)C)s2)cc1 | . | 18µM* | . | . | 16µM*
Cc1ccc(Nc2nc(N3CCOCC3)nc(N3CCOCC3)n2)cc1C | -60* | 13µM* | 1% | -9% | 13µM*
Cc1cc(C)c2c(=O)n3c(nc2c1)C(C)NC(=O)c1cccnc1-3 (centres undefined) | -15 | 12% | 17% | 16% | -7%
Cc1ccc(N=C2NC(=O)/C(=C\c3ccc(C)s3)S2)cc1 | -11 | -16% | 28% | 29% | ?
COc1cc(/C=N/Nc2nc3c(c(=O)n(C)c(=O)n3C)n2Cc2ccccc2)ccc1OC(=O)c1ccco1 | ? | 5.8µM* | 0% | 1% | 5.2µM*
C=CCN1C(=O)CSC1=Nc1ccc(O)cc1 | 22 | ? | -18% | ? | 16µM*
O=C(Cn1cc(Cl)ccc1=O)c1ccc(Cl)cc1 | -18 | -4% | 19% | 22% | -11%
CCN=C1SC(C(=O)Nc2ccc(OC)cc2)CC(=O)N1CC (centres undefined) | -5 | 8% | 11% | -1% | -4%
CC(CC12CC3CC(CC(C3)C1)C2)NCc1ccccc1O (centres undefined) | -85* | 15µM* | -16% | -13% | 16µM*
O=C(O)c1ccc(CNC(=O)C23CC4CC(CC(C4)C2)C3)cc1 | 8 | -2% | 18% | 13% | -7%
Cc1nc2c(nnn2Cc2ccccc2)c(=O)[nH]1 | 0 | 23µM* | 14% | -1% | ?
COc1ccccc1OCC(O)Cn1c(Br)nc2c1c(=O)[nH]c(=O)n2C (centres undefined) | 34 | ? | -7% | -1% | 15µM*
COc1ccc(Cn2c(-c3ccco3)nc3oc4ccccc4c(=O)c3c2=O)cc1 | ? | -12% | 14% | 18% | -13%
CCOC(=O)COc1ccc(F)cc1C(=O)c1ccn2nc(-c3ccc(Cl)cc3)cc2n1 | . | 3% | . | . | 0%
SMILES | IL1B secr inh | TDP1 cell CPT | HT1080NT lethal | HT1080 IDH1KD tx | TDP1 cell noCPT
COc1cccc(NC(=O)N(C)C[C@H]2Oc3cc(C#Cc4ccncc4)ccc3S(=O)(=O)N([C@H](C)CO)C[C@H]2C)c1 | 0 | 16µM* | -4% | -18% | 23µM*
COc1ccccc1NC(=O)CCNC(=O)c1ccc(C)cc1 | -15 | 7% | 2% | 4% | 8%
CCOC(=O)c1ccc(N2C(=O)c3n[nH]c(C)c3C2c2ccc(OC)cc2OC)cc1 (centres undefined) | -58* | ? | -21% | -22% | 23µM*
Cc1cc(C)c(S(=O)(=O)NCC2CCC(C(=O)NCCc3ccccc3)CC2)c(C)c1 (centres undefined) | . | 15µM* | . | . | 15µM*
O=C(C=Cc1ccco1)c1ccc([N+](=O)[O-])cc1 | -25 | -4% | 6% | 15% | -22%
COc1ccccc1CNC(=O)C(=O)NCC(c1cccnc1)N1CCN(c2ccc(F)cc2)CC1 (centres undefined) | . | 12µM* | . | . | 13µM*
CCOC(=O)C1(Cc2ccc(Cl)cc2)CCN(C(=O)CCc2ccncc2)CC1 | ? | -18% | -4% | -13% | 13µM*
Cc1cccc(OCC(=O)Nc2nonc2-c2ccc(Br)cc2)c1C | . | 18µM* | . | . | ?
CC(C)CCNC(=O)C(CC(C)C)N(Cc1ccc2c(c1)OCO2)C(=O)c1snc(C(N)=O)c1N (centres undefined) | -57* | -20% | -8% | -16% | ?
CCOC(=O)C1CCCN(Cc2c(F)cccc2Cl)C1 (centres undefined) | 7 | -26% | 1%[9.24 µM] | 0% | -24%
COC(=O)c1ccc(-n2nnc(-c3nc(-c4ccc5c(c4)OCO5)no3)c2C)cc1 | . | -30% | . | . | 2%
COC(=O)c1ccccc1OCC(=O)NC1CCCCC1 | 0 | -10% | 11% | 3% | -14%
C[n+]1ccccc1/C=C/c1ccc2ncccc2c1 | -9 | 5% | 1% | 1% | 1%
CC(C)C[C@H]1CN=C(N(C)C)N1CC1CCCC1 | -14 | ? | -7% | -5% | ?
C=CCSc1nnc2n(-c3ccccc3OC)c(=O)c3c4c(sc3n12)CCC4 | 0 | ? | -16% | 2% | ?
O=C(Cn1c(=O)n(-c2ccccc2)c(=O)c2ccc(C(=O)NCc3ccc4c(c3)OCO4)cc21)Nc1ccc(Br)cc1F | . | ? | . | . | 15µM*
O=C(C=Cc1cccs1)c1ccc(Cl)s1 | -16 | -5% | -19% | -2% | ?
